{"source": "the supplement of paper PMC9262897", "about": "“Low-cost anti-mycobacterial drug discovery using engineered E. coli” (Nature Communications, 2022)", "note": "Structures can show the parent of a compound that is named as a salt. ± gives the standard deviation of the averaged measurements."}
{"tested_on": "E. coli TESEC Mtb Asd", "test": "growth (OD600 after 10 h); higher = more growth (less inhibition)", "details": "arabinose induction (level): Low; compound 0.1 mM; raw OD600 reference: median of DMSO wells 0.417, cell-free background 0.041", "experimental": "(§1)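 TESEC E. coli strains in which the native enzyme is deleted and replaced by arabinose-inducible Mtb Asd, DapB, CysH or TrpD, each grown in its selective medium. Strains were screened against the Prestwick library at 0.1 mM and 1% DMSO in 384-well format at low and high arabinose induction. Growth is read as OD600 after 10 h in triplicate.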"}
{"smiles": "CC(CCc1ccccc1)NC(C)C(O)c1ccc(O)cc1", "note": "(stereo not drawn) [Nylidrin]", "growth": "0.495 ± 0.048"}
{"smiles": "NCCCNCCSP(=O)(O)O", "note": "[Amifostine]", "growth": "0.431 ± 0.061"}
{"smiles": "CCC1(c2ccc(N)cc2)CCC(=O)NC1=O", "note": "(stereo not drawn) [Glutethimide, para-amino]", "growth": "0.43 ± 0.03"}
{"smiles": "CCN(CC)C(C)C(=O)c1ccccc1", "note": "(stereo not drawn) [Amfepramone hydrochloride]", "growth": "0.447 ± 0.047"}
{"smiles": "C=C(C)[C@@H]1[C@H]2OC(=O)[C@@H]1[C@]1(O)C[C@H]3O[C@]34C(=O)O[C@H]2[C@]14C", "note": "[Picrotoxinin]", "growth": "0.461 ± 0.003"}
{"smiles": "CC1C=CC=CCCC=CC=CC=CC=CC(OC2OC(C)C(O)C(N)C2O)CC2OC(O)(CC(O)C(O)CCC(O)CC(O)CC(O)CC(=O)OC(C)C(C)C1O)CC(O)C2C(=O)O", "note": "(stereo not drawn) [Nystatine]", "growth": "0.256 ± 0.023"}
{"smiles": "CC(C)CC(N(C)C)C1(c2ccc(Cl)cc2)CCC1", "note": "(stereo not drawn) [Sibutramine HCl]", "growth": "0.37 ± 0.098"}
{"smiles": "CCC1(CC)C(=O)C=CNC1=O", "note": "[Pyrithyldione]", "growth": "0.438 ± 0.018"}
{"smiles": "CCN(C)C(=O)Oc1cccc([C@H](C)N(C)C)c1", "note": "[Rivastigmine]", "growth": "0.343 ± 0.067"}
{"tested_on": "E. coli TESEC Mtb DapB", "test": "growth (OD600 after 10 h); higher = more growth (less inhibition)", "details": "arabinose induction (level): High; compound 0.1 mM; raw OD600 reference: median of DMSO wells […], cell-free background 0.041", "experimental": "as §1"}
{"smiles": "CC(N)C(O)c1ccccc1", "note": "(stereo not drawn) [Phenylpropanolamine hydrochloride]", "growth": "0.189 ± 0.009"}
{"smiles": "CC(Cc1ccccc1)NCCC(c1ccccc1)c1ccccc1", "note": "(stereo not drawn) [Prenylamine lactate]", "growth": "0.0466 ± 0.00036"}
{"smiles": "COc1ccc(CN2CCNCC2)c(OC)c1OC", "note": "[Trimetazidine dihydrochloride]", "growth": "0.197 ± 0.0097"}
{"smiles": "OC(c1ccccc1)(c1ccccc1)C1CCNCC1", "note": "[Azacyclonol]", "growth": "0.185 ± 0.013"}
{"smiles": "C=C1C[C@@H]2[C@H](CC[C@]3(C)C(=O)CC[C@@H]23)[C@@]2(C)C=CC(=O)C=C12", "note": "[Exemestane]", "growth": "0.112 ± 0.0048"}
{"smiles": "C[N+](C)(C)CCCCCCCCCC[N+](C)(C)C", "note": "[Decamethonium bromide]", "growth": "0.234 ± 0.021"}
{"smiles": "CC(CCc1ccccc1)NC(C)C(O)c1ccc(O)cc1", "note": "(stereo not drawn) [Nylidrin]", "growth": "0.222 ± 0.027"}
{"tested_on": "E. coli TESEC Mtb DapB", "test": "growth (OD600 after 10 h); higher = more growth (less inhibition)", "details": "arabinose induction (level): Low; compound 0.1 mM; raw OD600 reference: median of DMSO wells 0.227, cell-free background 0.041", "experimental": "as §1"}
{"smiles": "CC(N)C(O)c1ccccc1", "note": "(stereo not drawn) [Phenylpropanolamine hydrochloride]", "growth": "0.226 ± 0.025"}
{"smiles": "CC(Cc1ccccc1)NCCC(c1ccccc1)c1ccccc1", "note": "(stereo not drawn) [Prenylamine lactate]", "growth": "0.04663 ± 0.00038"}
{"smiles": "COc1ccc(CN2CCNCC2)c(OC)c1OC", "note": "[Trimetazidine dihydrochloride]", "growth": "0.242 ± 0.028"}
{"smiles": "OC(c1ccccc1)(c1ccccc1)C1CCNCC1", "note": "[Azacyclonol]", "growth": "0.213 ± 0.036"}
{"smiles": "C=C1C[C@@H]2[C@H](CC[C@]3(C)C(=O)CC[C@@H]23)[C@@]2(C)C=CC(=O)C=C12", "note": "[Exemestane]", "growth": "0.109 ± 0.0022"}
{"smiles": "C[N+](C)(C)CCCCCCCCCC[N+](C)(C)C", "note": "[Decamethonium bromide]", "growth": "0.242 ± 0.0099"}
{"smiles": "CC(CCc1ccccc1)NC(C)C(O)c1ccc(O)cc1", "note": "(stereo not drawn) [Nylidrin]", "growth": "0.243 ± 0.0092"}
